PubChem BioAssay AID652010 (The Scripps Research Institute Molecular Screening Center, 2013)
Among all 370,000 compounds or so, about 4,100 (1.1%) were called active.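 How the source made its calls: active means inhibition above the mean over all tested compounds plus 3 SD (cut at about 3.6% in these data); inactive means the rest.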 The list comes from a sample in which actives are over-represented; it also holds similar structures and randomly drawn compounds.

Assay: relief of DAX-1 repression of SF-1 activity – cell-based, luminescence, SF-1 (NR5A1), full-length DAX-1, primary screen (AID 652010);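 further: 0% = DAX-1 cells with DMSO and 100% = cells lacking DAX-1 with DMSO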
Conditions: HEK293T StAR-luciferase reporter, SF-1/DAX-1 repression relief; at 6.8 µM; stronger effect = higher value

Row | Structure (SMILES) | inhibition
1 | COc1cccc(CNC(=O)C2CCCN(c3nc4ccccc4o3)C2)c1OC (centres undefined) | -1.08% (inactive)
2 | CCCCOCCCNC(=O)C[C@H]1C[C@@]2(C(=O)OC)C(=C[C@H](C(C)(C)C)O[C@@H]2C)N(CCc2ccc(OC)c(OC)c2)C1=O | -0.4% (inactive)
3 | COC(=O)c1ccc(CSc2nnc(NC(C)C)s2)cc1 | -0.08% (inactive)
4 | O=C(CCc1ccccc1F)N1CCN(c2ccccc2)CC1 | -0.1% (inactive)
5 | CC(=O)O[C@@]1(C(C)=O)CCC2[C@H]3C=C(C)C4=CC(=O)CC[C@@]4(C)C3CC[C@]21C (some centres undefined) | -0.75% (inactive)
6 | COc1ccc(NC(=O)C2=CC(c3ccc(OC)c(OC)c3)=NS(=O)(=O)N2C)cc1 | -5% (inactive)
7 | COc1ccc2nc(SCc3ccccc3)nc(C)c2c1 | 5.06% (active)
8 | O=C(Nc1ccc2nc3n(c(=O)c2c1)CCCC3)c1ccc(Cl)nc1 | -1.19% (inactive)
9 | Cc1ccc(NC(=O)C2(N3CCC3=O)CCCCC2)cc1 | -0.08% (inactive)
10 | CSc1ccccc1NC(=O)c1cc(Cl)sc1Cl | -0.22% (inactive)
11 | O=S1(=O)c2c(NCc3ccco3)cccc2Oc2ccccc2CN1Cc1cn(Cc2cccc(C(F)(F)F)c2)nn1 | -0.91% (inactive)
12 | COc1ccc(NCc2nnc(SCc3ccccc3)n2-c2ccc(OC)cc2)cc1 | 0.16% (inactive)
13 | COC(=O)C1CN(Cc2ccc(F)cc2)CCS(=O)(=O)N1Cc1ccc(Cl)cc1 (centres undefined) | -1.11% (inactive)
14 | COc1ccc(S(=O)(=O)N(C)CC(=O)Nc2ccc3c(c2)OCCO3)cc1OC | 0.16% (inactive)
15 | CCC(=O)OCCCN1C(=O)CCC12CCC(c1ccccc1)CC2 (centres undefined) | 0.13% (inactive)
16 | FC(F)(F)c1cccc(Cn2ccc3ccc(-c4ccc5ccn(Cc6ccccc6)c5c4)cc32)c1 | -1.01% (inactive)
17 | OC(c1ccccc1)(c1ccccc1)C1CCN(CCCOc2ccc(-c3ccsc3)cc2)CC1 | -0.82% (inactive)
18 | O=C(CSc1nc2ccccc2s1)N=Nc1c(O)[nH]c2ccccc12 | 0.2% (inactive)
19 | COc1cccc(/C=C/C(=O)Nc2ccc3c(c2)OCCO3)c1 | 5.36% (active)
20 | O=C(Nc1cccc(F)c1)NC1CCCCCCC1 | 4.46% (active)

Row | Structure (SMILES) | inhibition
21 | N#Cc1c(NC(=O)C2CCCO2)sc2c1CCCCC2 (centres undefined) | 3.86% (active)
22 | O=S(=O)(Nc1ccc2nc(-c3ccco3)[nH]c2c1)c1ccccc1 | -0.15% (inactive)
23 | CC(C)CC(=O)NC(=S)NNC(=O)c1cccc([N+](=O)[O-])c1 | -0.72% (inactive)
24 | O=C(COc1ccc(Br)cc1F)NCC1(N2CCCCC2)CCCCC1 | 0.06% (inactive)
25 | Cc1nn(C(=O)c2ccoc2C)c(N)c1-c1ccccc1 | 3.82% (active)
26 | CCOC(=O)/C=C/c1ccccc1O | 0.4% (inactive)
27 | CC(C)c1ccc(NS(=O)(=O)c2cn(C)c(=O)n(C)c2=O)cc1 | 1.86% (inactive)
28 | Cc1ccc(-n2c(SCC(=O)Nc3cccc4ccccc34)nnc2-c2ccccn2)cc1 | -0.57% (inactive)
29 | Cc1csc(NC(=O)Nc2ccccc2[N+](=O)[O-])n1 | 4.06% (active)
30 | O=C(c1cccc(C(F)(F)F)c1)N1CC[C@H]2[C@H](CCCN2Cc2cc(F)cc(F)c2)C1 | 0.13% (inactive)
31 | CN(C)c1ccc(NC(=O)c2ccncc2)c2ccccc12 | -0.26% (inactive)
32 | CN(C(=O)COC(=O)c1cc(=O)[nH]c2ccccc12)C1CCCCC1 | 3.03% (inactive)
33 | O=C(Nc1nnc(-c2ccccc2F)s1)c1ccccc1F | 0.85% (inactive)
34 | O=C1CSC2=NCN(c3ccccc3)CN12 | -0.05% (inactive)
35 | CC(NS(=O)(=O)c1ccc(OCC(=O)N2CCCC2)cc1)c1ccccc1 (centres undefined) | 0.22% (inactive)
36 | Cn1cccc1C(=O)OCC(=O)NCCc1ccccc1 | 0.5% (inactive)
37 | COc1cc(OC)cc(-c2nc(=S)n3ccsc3n2)c1 | -0.3% (inactive)
38 | Cc1c(N=Nc2ccc(N(C)C)cc2)c(=O)n(-c2ccccc2)n1C | 4.03% (active)
39 | C=CCn1c(SCC(=O)Nc2ccc(NC(C)=O)cc2)nc2sc(C)c(C)c2c1=O | 4.82% (active)
40 | COC(=O)C1=C(C)N(Cc2ccc(C(F)(F)F)cc2)C(=NCc2ccc(C(F)(F)F)cc2)NC1c1cccc(Cl)c1 (centres undefined) | 0.24% (inactive)

Row | Structure (SMILES) | inhibition
41 | O=C(CSc1nnc(-c2ccccn2)n1-c1ccccc1)Nc1ccc2cn[nH]c2c1 | -1.05% (inactive)
42 | CCOC(=O)c1cccc(NC(=O)CN(C)S(=O)(=O)c2ccc(-c3cocn3)s2)c1 | -0.38% (inactive)
43 | Cc1nc(N2CCCCC2)sc1C=O | 0.27% (inactive)
44 | Cc1nc(NC(=O)c2ccc3c(c2)OCCO3)ccc1Br | 12.7% (active)
45 | CC1(C)OC(=O)C2=C(CC(CCc3ccccc3)OC2c2ccc(Cl)cc2)O1 (centres undefined) | -1.2% (inactive)
46 | Cc1ccc(S(=O)Cc2ccc(C(=O)N3CCN(C4CCCCC4)CC3)o2)cc1 (centres undefined) | 5.98% (active)
47 | COc1ccc(-c2c(NC(=O)c3ccco3)oc3ccc(Cl)cc3c2=O)cc1 | -0.46% (inactive)
48 | Cc1ccc(-c2nc(-c3cccnc3)sc2CC(=O)Nc2ccc(C)c(Cl)c2)cc1 | -0.1% (inactive)
49 | O=C(COC(=O)Cc1ccccc1F)NCCc1ccccc1 | 1.4% (inactive)
50 | COCc1cc(N2CCN(C(=O)OC(C)(C)C)C[C@@H]2C)ccc1N1CCN(Cc2ccccc2)[C@H](C)C1 | -0.7% (inactive)
51 | CCOc1cccc(/C=C/c2ccc3ccccc3n2)c1OC(C)=O | 5.71% (active)
52 | Cc1ccc(C(=O)Nc2nnc(C3=COCCO3)o2)cc1C | 1.49% (inactive)
53 | CCNC(=O)c1cccc(NC(=O)C2CC(=O)N(CCc3ccccc3)C2)c1 (centres undefined) | 0.37% (inactive)
54 | Brc1ccc(COCCc2cn(Cc3ccccc3)c3ccccc23)cc1 | 1.27% (inactive)
55 | C[C@H]1CCC/C=C/C(=O)c2c(O)cc(O)cc2CC(=O)O1 | -6.29% (inactive)
56 | CCOC(=O)c1nc(-c2ccc3c(c2)OCO3)[nH]c1C | 2.3% (inactive)
57 | COc1ccc(C#CCNCc2ccc(OC)cc2OC)cc1 | -1.39% (inactive)
58 | CCc1ccccc1NC(=O)CSc1nnc(-c2cccs2)o1 | -1.18% (inactive)
59 | Nc1[nH]c(/C=C2/CCCCC2n2[nH]c(=O)n(-c3ccccc3)c2=O)c(Cc2ccccc2)[n+]1Cc1ccccc1 (centres undefined) | -0.55% (inactive)
